Test results reported in PubChem BioAssay.
Values joined by “and” are separate entries in the source; they are usually repeats but may differ in a detail not shown here. Equal values may be shown once. Results filed as inconclusive are left out. Active and inactive are the calls of the source. Unless noted, no stated cut-off is given here; in the data, active means inhibition above about 80%; inactive means the rest.

Experiments:
[1] = growth inhibition of DIPG glioma cells, dose response, cell-based, SU-DIPG-XVII, MIPE5.0, CellTiter-Glo, qHTS (AID 1347060; cut-off not given, nearly all actives have AC50 up to about 26 µM;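 on AC50: cells exposed to compound for 48 hours before viability readout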); settings: SU-DIPG-XVII viability, CellTiter-Glo ATP luminescence
[2] = growth inhibition of DIPG glioma cells, dose response, cell-based, SU-DIPG-XIII, MIPE4.0, CellTiter-Glo, qHTS (AID 1347061; cut-off not given, nearly all actives have AC50 up to about 37 µM;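 further: cells exposed to compound for 48 hours before readout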); settings: SU-DIPG-XIII viability, CellTiter-Glo ATP luminescence
[3] = growth inhibition of DIPG glioma cells, dose response, cell-based, JHH-DIPG-1, MIPE4.0, CellTiter-Glo, qHTS (AID 1347062; cut-off not given, nearly all actives have AC50 up to about 27 µM;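 on AC50: cells exposed to compound for two days before readout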); settings: JHH-DIPG-1 viability, CellTiter-Glo ATP luminescence
[4] = growth inhibition of DIPG glioma cells, dose response, cell-based, SU-DIPG-IV, MIPE4.0, CellTiter-Glo, qHTS (AID 1347063; cut-off not given, nearly all actives have AC50 up to about 30 µM;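 further: compound exposure lasted 48 hours before the viability readout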); settings: SU-DIPG-IV viability, CellTiter-Glo ATP luminescence
[5] = SU-DIPG-VI glioma cell viability, MIPE4.0 library, CellTiter-Glo luminescence, qHTS (AID 1347066; cut-off not given, nearly all actives have AC50 up to about 30 µM;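 further: cells exposed to compound for 48 hours before readout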); settings: CellTiter-Glo ATP luminescence
[6] = JHH-DIPG-1 glioma cell viability, MIPE5.0 library, CellTiter-Glo luminescence, qHTS (AID 1347067; cut-off not given, nearly all actives have AC50 up to about 26 µM;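 further: cells exposed to compound for 48 hours before readout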); settings: JHH-DIPG-1 glioma viability, CellTiter-Glo ATP luminescence
[7] = SU-DIPG-XXV glioma cell viability, MIPE5.0 library, qHTS (AID 1347068; cut-off not given, nearly all actives have IC50 up to about 30 µM)
[8] = LFS_MB_P medulloblastoma growth inhibition, cell-based, chromothripsis tumors, cisplatin or BGB combos (AID 1671449); settings: LFS_MB_P medulloblastoma cells;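 further: cells exposed for 96 hours; 0% = vehicle DMSO and 100% = killing by high DMSO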
[9] = HDN33 neuroblastoma growth inhibition, cell-based, chromothripsis tumors, cisplatin or BGB combos (AID 1671450); settings: HDN33 neuroblastoma cells, stronger effect = higher value;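 further: cells exposed to compound for four days; 0% = vehicle DMSO and 100% = cell killing by high DMSO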
[10] = HTB85 osteosarcoma cell growth inhibition, synergistic combos for chromothripsis tumors, BGB or cisplatin IC20 combos (AID 1671453); settings: HTB85 osteosarcoma cells, drug combinations, stronger effect = higher value;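 further: cells exposed for 96 hours before readout; 0% = vehicle DMSO and 100% = high DMSO killing control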
[11] = MDA-MB-436 breast carcinoma cell growth inhibition, synergistic combos for chromothripsis tumors, BGB or cisplatin combos (AID 1671458; call rule not given here;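 further: cells exposed for 96 hours; 0% = vehicle DMSO and 100% = killing by high DMSO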); settings: MDA-MB-436 breast carcinoma growth inhibition, drug combinations, stronger effect = higher value
[12] = growth inhibition of BT084 medulloblastoma cells, cell-based, ICGC_MB145, cisplatin and BGB IC40 combos (AID 1671461); settings: drug combinations, stronger effect = higher value;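 further: cells exposed to drugs for 96 hours; 0% = vehicle DMSO and 100% = high DMSO full killing control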
[13] = growth inhibition of RCMB18 medulloblastoma cells, cell-based, cisplatin and BGB IC40 combos (AID 1671462); settings: stronger effect = higher value;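 further: cells exposed to compound for four days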
[14] = growth inhibition of CRL1545 osteosarcoma cells, cell-based, cisplatin and BGB IC20 combos (AID 1671464); settings: stronger effect = higher value;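 further: cells exposed to compound for 96 hours before readout; 0% = vehicle DMSO and 100% = high DMSO killing control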
[15] = at 0.5 µM, stronger effect = higher value
[16] = measured here: combination with BGB IC20, at 0.005 µM
[17] = measured here: combination with BGB IC40, at 0.005 µM
[18] = measured here: combination with BGB IC40, at 0.05 µM
[19] = measured here: combination with cisplatin, at 0.5 µM, stronger effect = higher value
[20] = measured here: combination with cisplatin, at 5 µM, stronger effect = higher value
[21] = measured here: with BGB IC20 combination, at 0.5 µM
[22] = measured here: with cisplatin IC20 combination, at 0.5 µM
[23] = measured here: with BGB IC20, at 0.5 µM
[24] = measured here: with BGB IC20, at 5 µM
[25] = measured here: with cisplatin IC20, at 0.5 µM
[26] = measured here: with cisplatin IC20, at 5 µM
[27] = measured here: BGB combination, at 0.5 µM
[28] = measured here: BGB combination, at 5 µM
[29] = measured here: cisplatin combination, at 0.5 µM
[30] = measured here: cisplatin combination, at 5 µM
[31] = cisplatin combination, at 0.5 µM
[32] = measured here: BGB IC40 combination 0.05 uM, at 0.05 µM
[33] = measured here: BGB IC40 combination, at 0.05 µM
[34] = measured here: combination with cisplatin, at 0.5 µM

SMILES: COc1c(N2CCNC(C)C2)c(F)cc2c(=O)c(C(=O)O)cn(C3CC3)c12 (configuration not stated)
- outcome [1]: inactive
- outcome [2]: inactive
- outcome [3]: inactive
- outcome [4]: inactive
- outcome [5]: inactive
- outcome [6]: inactive
- outcome [7]: inactive
- inhibition [8, 15]: -20.5% (inactive) and -4.2% (inactive)
- inhibition [8, 16]: 17.2% and 22.3%
- inhibition [8, 17]: 3.24% and -1.74%
- inhibition [8, 18]: -33% and 5.75%
- inhibition [8, 19]: -33.3% and -6.41%
- inhibition [8, 20]: -5.09% and 4.8%
- inhibition ([9]; BGB combo, at 5 µM): -39.9% and 9.99%
- inhibition ([9]; at 0.5 µM): -22% (inactive) and 8.9% (inactive)
- inhibition ([9]; cisplatin combo, at 5 µM): -25.7% and 17.8%
- inhibition [9, 21]: -19.2% and 9.8%
- inhibition [9, 22]: -37.3% and 8.47%
- inhibition ([9]; single agent, at 5 µM): -2.12% and 5.9%
- inhibition ([10]; at 0.5 µM): -28.9% (inactive) and -4.45% (inactive)
- inhibition [10, 23]: -22.5% and -1.96%
- inhibition [10, 24]: -17.3% and -16.7%
- inhibition [10, 25]: -35.1% and -12%
- inhibition [10, 26]: -18.3% and -5.81%
- inhibition ([10]; single agent, at 5 µM): 17.7% and -9.93%
- inhibition ([11]; at 0.5 µM): -1.19% (inactive) and -2.62% (inactive)
- inhibition [11, 27]: 3.75% and -2.36%
- inhibition [11, 28]: -2.62% and -0.158%
- inhibition [11, 29]: -6.86% and -4.47%
- inhibition [11, 30]: -18.4% and -9.12%
- inhibition ([12]; at 0.5 µM): 11.1% (inactive) and -2.29% (inactive)
- inhibition [12, 31]: -21.4% and -4.21%
- inhibition ([12]; cisplatin combination, at 5 µM): -1.24% and -0.514%
- inhibition [12, 32]: 19.1% and 4.51%
- inhibition ([12]; single agent, at 5 µM): -3.66% and 0.545%
- inhibition ([13]; at 0.5 µM): 0.35% (inactive) and 3.27% (inactive)
- inhibition ([13]; cisplatin combo, at 5 µM): -46.2% and 7.98%
- inhibition [13, 33]: -11.6% and -8.34%
- inhibition [13, 34]: -15.6% and 6.4%
- inhibition ([13]; single agent, at 5 µM): 4.79% and -5.12%
- inhibition ([14]; at 0.5 µM): -17.5% (inactive) and -1.12% (inactive)
- inhibition [14, 21]: -19.9% and -23.9%
- inhibition [14, 22]: -18.3% and 8.22%
- inhibition ([14]; single agent, at 0.05 µM): -13.6% and 2.79%
- inhibition ([14]; single agent, at 5 µM): -53.5% and 15.1%

SMILES: Oc1c(Cl)cc(Cl)c2cccnc12
- AC50 [1]: 16.6 µM (active)
- AC50 [2]: 18.7 µM (active)
- AC50 [4]: 26.4 µM (active)
- AC50 [5]: 18.7 µM (active)
- AC50 [6]: 2.95 µM (active)

SMILES: S=c1nc[nH]c2nc[nH]c12
- AC50 [1]: 1.18 µM (active)
- outcome [2]: inactive
- AC50 [3]: 0.935 µM (active)
- outcome [4]: inactive
- inhibition [8, 15]: -16.7% (inactive) and -25.3% (inactive) and -23.4% (inactive)
- inhibition [8, 16]: -9.64% and 14% and 16.4%
- inhibition [8, 17]: -23.4% and -1.54% and -20.6%
- inhibition [8, 18]: -13.7% and 4.76% and 13.1%
- inhibition [8, 19]: -46.7% and -35.2% and -28.2%
- inhibition [8, 20]: -18.6% and -9.9% and -19.4%
- inhibition ([9]; BGB combo, at 5 µM): 6.4% and -7.61% and -1.61%
- inhibition ([9]; at 0.5 µM): 21.5% (inactive) and -7.1% (inactive) and 2.79% (inactive)
- inhibition ([9]; cisplatin combo, at 5 µM): 17.2% and 3.9% and 15.7%
- inhibition [9, 21]: 17.6% and -24.1% and -7.78%
- inhibition [9, 22]: 11.8% and -15.2% and -7.14%
- inhibition ([9]; single agent, at 5 µM): 55.5% and 46.9% and 55.8%
- inhibition ([10]; at 0.5 µM): -18.6% (inactive) and -13.7% (inactive) and -28.1% (inactive)
- inhibition [10, 23]: -53.8% and -19.7% and -40.4%
- inhibition [10, 24]: -9.25% and -19% and -8.77%
- inhibition [10, 25]: -18.6% and -5.87% and -28%
- inhibition [10, 26]: -12.1% and 4.25% and -34.8%
- inhibition ([10]; single agent, at 5 µM): 18.8% and -4.98% and -9.17%
- inhibition ([11]; at 0.5 µM): -2.57% (inactive) and -1.27% (inactive) and 12.1% (inactive)
- inhibition [11, 27]: -26.2% and -7.09% and 10.3%
- inhibition [11, 28]: 19.5% and 16% and 25.5%
- inhibition [11, 29]: -2.23% and -7.71% and 3.05%
- inhibition [11, 30]: 44.5% and 28.1% and 46.1%
- inhibition ([12]; at 0.5 µM): -23.3% (inactive) and -12% (inactive) and -13.4% (inactive)
- inhibition [12, 31]: -28% and -16.1% and -18.3%
- inhibition ([12]; cisplatin combination, at 5 µM): -59.7% and -17.4% and -65.5%
- inhibition [12, 32]: -9.27% and 73.7% and -6.21%
- inhibition ([12]; single agent, at 5 µM): -10.1% and 19.3% and -6.27%
- inhibition ([13]; at 0.5 µM): 0.61% (inactive) and -7.44% (inactive) and -22.1% (inactive)
- inhibition ([13]; cisplatin combo, at 5 µM): 12.2% and -28% and -29.1%
- inhibition [13, 33]: 0.705% and 3.13% and 5.02%
- inhibition [13, 34]: 30% and -22% and -77.2%
- inhibition ([13]; single agent, at 5 µM): -40.6% and 41.7% and -25.7%
- inhibition ([14]; at 0.5 µM): -26.3% (inactive) and -12.8% (inactive) and -43.8% (inactive)
- inhibition [14, 21]: -10.8% and -54.5% and -18%
- inhibition [14, 22]: -34% and 8.01% and -56.8%
- inhibition ([14]; single agent, at 0.05 µM): 2.04% and -10.4% and -14.2%
- inhibition ([14]; single agent, at 5 µM): 33.1% and 21.8% and 31.5%
